Rows were chosen to be rich in hits. Some 3.6% of all compounds tested hit in one or more screens of this group.
A3A deaminase: blocks human APOBEC3A ssDNA deamination | P31941 | recombinant A3A, FAM/TAMRA ssDNA deamination fluorescence | inhibition, % at 20 µM | 0.41% of 330,000 active;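 active = at least 40% inhibition at 20 µM here, with at most 30% in a related deaminase screen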;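 also: plate controls were A3A with DMSO for no effect and wells lacking A3A enzyme for full effect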
Target sequence (P31941 whole entry, looked up): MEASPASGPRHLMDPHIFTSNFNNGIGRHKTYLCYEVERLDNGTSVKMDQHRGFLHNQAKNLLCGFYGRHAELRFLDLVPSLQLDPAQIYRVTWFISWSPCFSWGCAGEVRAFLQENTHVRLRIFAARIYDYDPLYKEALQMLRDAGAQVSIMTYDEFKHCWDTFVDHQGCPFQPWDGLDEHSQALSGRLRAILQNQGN
MITF act: activators of MITF-driven TRPM1 promoter activity in SK-MEL-5 cells. SK-MEL-5 TRPM1-promoter luciferase, 24 h; % of positive control, neutral wells = 0. activation, % at 12.5 µM. 0.75% of 300,000 active;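 active = mean activation of at least 80% with every replicate also reaching 80%; inconclusive = mean reaches 80% but some replicate falls short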;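 also: 0% = neutral control wells and 100% = parthenolide positive control wells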
Wnt bcat act: activators of Wnt/beta-catenin signaling | activation, % at 9.35 µM | Wnt/beta-catenin reporter cell assay, activator, plate reader | AID 743398 | 1.2% of 300,000 active; in the data active = activation above about 30%, passing the limit was not always enough; inconclusive = no clear call, values can overlap the other calls;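 also: 0% = neutral control wells and 100% = positive control wells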
esBAF inh: SWI/SNF esBAF complex inhibition; mouse ES cells, Bmi1-luciferase knock-in reporter, 24 h; 100% = twice the neutral-well signal; reporter increase, % at 12.5 µM; 2% of 350,000 active; AID 602393; in the data active = activation above about 40%; inconclusive = no clear call, values can overlap the other calls;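 also: 0% = median of the plate's neutral control wells and 100% = double that signal; a rise in the Bmi1 reporter signal indicates esBAF inhibition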
PHOSPHO1 inh: inhibitors of human PHOSPHO1 phosphatase; Q8TCT1; recombinant PHOSPHO1, absorbance phosphatase assay; inhibition, % at 13.3 µM; 1.1% of 290,000 active; AID 1565; in the data active = inhibition above about 60%
APOBEC3G inh: inhibitors of human APOBEC3G DNA deaminase; recombinant A3G, ssDNA deamination FAM/TAMRA fluorescence; inhibition, % at 20 µM; 0.28% of 330,000 active;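 active = inhibition of at least 40% at 20 µM, with no more than 30% in the related APOBEC3A deaminase screen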;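 also: plate controls were DMSO wells with A3G for no effect and wells lacking A3G enzyme for full effect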
Target sequence (Q9HC16 whole entry, looked up): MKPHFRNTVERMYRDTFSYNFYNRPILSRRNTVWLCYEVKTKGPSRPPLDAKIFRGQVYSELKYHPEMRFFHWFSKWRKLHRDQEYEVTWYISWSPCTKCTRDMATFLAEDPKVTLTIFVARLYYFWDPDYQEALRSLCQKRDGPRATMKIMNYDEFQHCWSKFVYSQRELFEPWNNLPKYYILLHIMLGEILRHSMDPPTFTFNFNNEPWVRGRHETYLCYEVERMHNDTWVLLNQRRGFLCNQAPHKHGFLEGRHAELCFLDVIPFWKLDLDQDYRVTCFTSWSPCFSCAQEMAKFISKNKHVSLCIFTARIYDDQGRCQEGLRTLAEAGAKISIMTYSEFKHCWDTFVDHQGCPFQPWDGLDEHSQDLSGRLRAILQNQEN
* marks the source's active call; other numbers are inactive results; ? = inconclusive; / = not tested or not shown.

SMILES | A3A deaminase | MITF act | Wnt bcat act | esBAF inh | PHOSPHO1 inh | APOBEC3G inh
O=C(NCc1ccc(Cl)cc1Cl)Nc1ccccc1 | -2 | 66 | 46* | / | / | -11
CC(=O)Nc1sc(N/N=C\c2ccccc2F)nc1-c1cccs1 | 0 | -12 | 2 | / | -6 | -2
Cn1c(=NC(=O)C(C)(C)C)sc2cccc(F)c21 | 4 | 18 | 6 | 18 | 11 | 0
O=C(NC(=S)Nc1ncc(Br)cc1Br)c1ccccc1 | -2 | 36 | 12 | 53* | 18 | -4
O=C(c1cc(Br)c(Br)s1)N1CCc2ccccc2C1 | 0 | 15 | 8 | 42* | / | -2
COc1ncccc1-c1nnn(-c2ccc(F)cc2)n1 | -1 | -15 | 34* | 54* | 22 | -1
Cc1ccc(C2=NN(S(C)(=O)=O)C(c3ccc4c(c3)OCO4)C2)cc1 (stereo not given) | 1 | 38 | 50* | / | 2 | -7
Cc1cc(NC(=O)CSc2nc3ccc(Cl)cc3[nH]2)no1 | 3 | / | 5 | -7 | 20 | -1
CC1CC(=O)Nc2ccccc2N1C(=O)Nc1ccc(F)cc1F (stereo not given) | -1 | -2 | -1 | 2 | 3 | -14
O=C(Nc1ccccc1F)N[C@@H]1CC[C@@H](CCNC(=O)C2CCOCC2)O[C@@H]1CO | / | / | / | -3 | / | /
Cc1c(NC(=S)N/C(=N/S(=O)(=O)c2ccc(Cl)cc2)c2ccccc2)c(=O)n(-c2ccccc2)n1C | 0 | 6 | 0 | / | 83* | -5
C[C@@H]1CN([C@@H](C)CO)C(=O)c2cc(NC(=O)Nc3ccccc3)ccc2O[C@@H](C)CCCCO[C@H]1CN(C)C(=O)CCCN(C)C | / | / | / | -3 | / | /
Cc1ccc(NC(=O)C[C@H]2CC[C@H]3[C@@H](COc4ccc(NS(C)(=O)=O)cc4C(=O)N3C)O2)cc1 | / | / | / | -3 | / | /
COc1cccc(OC)c1C(=O)Nc1cccc(-c2ccc(N3CCOCC3)nn2)c1 | -6 | 83* | 19 | 4 | / | -13
Cc1ccnc(NCc2cc(C)ccc2O)c1 | -3 | / | -1 | 56* | 8 | -3
COc1ccc(NC(=O)N(C)C[C@H]2Oc3c(NC(=O)Nc4c(C)noc4C)cccc3C(=O)N([C@@H](C)CO)C[C@H]2C)cc1 | / | / | / | -3 | / | /
Cc1cccc(NC(=S)NNC(=O)c2csc3c2CCC(C)C3)c1 (stereo not given) | -1 | 10 | 15 | 12 | 31 | 0
Cc1ccc2nc(-c3ccc(NC(=S)NCCC(C)C)cc3)sc2c1 | 1 | 30 | 49* | 33 | / | 3
COc1ccc(C2NN=C(c3ccc(C)cc3)S2)cc1 (stereo not given) | / | 73 | 29 | 27 | 22 | /
Cn1c(=N)n(CC(=O)c2cccs2)c2ccccc21 | 6 | 12 | 29 | 44* | 23 | -3
C[C@@H]1CN([C@H](C)CO)C(=O)c2cccc(NS(=O)(=O)c3cn(C)cn3)c2O[C@@H]1CN(C)Cc1ccc(-c2ccccc2)cc1 | / | / | / | -9 | / | /
CC(C)CN(CCOc1cccc(N2C(=O)C3=C(CCCC3)C2=O)c1)CC(C)C | -6 | -16 | 42* | / | -4 | -9
CC(C)Oc1cc(O)c2c(=O)c(-c3ccc(O)cc3)coc2c1 | 2 | 52 | 8 | 2 | -18 | -2
Cc1cccc(NC(=O)Nc2ccc3c(c2)N(C)C(=O)CS3)n1 | -1 | 91* | 7 | 49* | 11 | -2
O=C(O)C1Sc2[nH]c(=O)sc2C2c3cc(Br)ccc3OC(=O)C12 (stereo not given) | 4 | 4 | 0 | / | -78 | 2
SMILES | A3A deaminase | MITF act | Wnt bcat act | esBAF inh | PHOSPHO1 inh | APOBEC3G inh
O=C(NC1CCC1)[C@@H]1[C@@H](CO)[C@@H]2Cn3c(ccc(-c4ccncc4)c3=O)[C@H]1N2CC1CC1 | / | / | / | 2 | / | /
CCCC(=O)Nc1ccc2c(c1)C(=O)N(C)[C@@H]1CC[C@H](CC(=O)Nc3ccccc3)O[C@@H]1CO2 | / | / | / | 1 | / | /
COc1ccc(CNC(=O)N(C)C[C@@H]2OCc3ccccc3-c3ccccc3C(=O)N([C@H](C)CO)C[C@H]2C)cc1 | / | / | / | 3 | / | /
C[C@H]1CN([C@@H](C)CO)C(=O)c2cc(C#CCc3ccccc3)cnc2O[C@H]1CN(C)C(=O)C1CCC1 | / | / | / | 2 | / | /
O=C(C[C@H]1CC[C@H]2[C@@H](COC[C@@H](O)CN2Cc2cccc(-c3ccncc3)c2)O1)N1CCN(c2ccccc2)CC1 | / | / | / | 15 | / | /
CCOc1cccc(C(=O)NC(=S)Nc2ccc3c(c2)OCCO3)c1 | 3 | 103* | -1 | ? | 9 | -4
COc1ccc(NC(=O)Nc2ccc3c(c2)C(=O)N([C@H](C)CO)C[C@@H](C)[C@H](CN(C)S(=O)(=O)c2cccs2)OCCCC[C@H](C)O3)cc1 | / | / | / | 10 | / | /
O=C(Nc1ccccc1)c1ccc(-c2ccccc2C(F)(F)F)o1 | -1 | 79 | 29 | 52* | -16 | 11
O=C(NCCc1ccccc1F)C(=O)Nc1nccs1 | 0 | 24 | 37* | 29 | 17 | 0
CCOc1ccc(-c2c(=O)n(O)c3ccccc3[n+]2[O-])cc1 | -1 | 54 | 56* | ? | 28 | 1
COc1ccc(C(=O)C(OC(=O)c2ccccc2)c2ccccc2)cc1 (stereo not given) | 2 | / | 26 | 84* | 27 | 0
CO[C@@H]1CN(C)C(=O)c2ccc(NS(=O)(=O)c3cn(C)cn3)cc2OC[C@@H](C)NC[C@H]1C | / | / | / | -5 | / | /
Oc1c(N=Nc2ccccc2)sc2ccccc12 | 5 | 23 | 27 | 25 | 36 | 0
O=C(OCC1OC(n2ncc(=O)[nH]c2=O)C(OC(=O)c2ccccc2)C1OC(=O)c1ccccc1)c1ccccc1 (stereo not given) | 5 | / | 14 | 1 | 34 | 2
Cc1csc(NC(=O)CSCC(=O)Nc2ccccc2)n1 | -3 | 8 | 1 | 5 | 4 | -6
O=c1[nH]c(COc2ccc(Cl)cc2Cl)nc2ccccc12 | -4 | 79 | -2 | 73* | 37 | -11
CCC(C)c1ccc(OCC(=O)Nc2cccc(C(=O)Nc3ccc(C(=O)O)cc3)c2)cc1 (stereo not given) | 4 | 42 | 20 | 47* | 25 | 0
O=C(NC1CCCCC1)c1ccc([N+](=O)[O-])cc1 | / | 18 | -3 | 74* | / | /
Cc1ccc(CNC(=O)Cn2cccc2C(=O)c2ccccc2C)cc1 | 4 | -1 | 11 | / | -17 | -2
CCCCn1c(N)c(N(CC)C(=O)c2c(CC)noc2C)c(=O)[nH]c1=O | 2 | 0 | 0 | 0 | / | -6
Cc1cc(C(=O)N/N=C/c2c(C)nn(-c3ccccc3)c2Cl)n[nH]1 | 0 | / | 6 | 52* | 32 | -6
CO[C@H]1CN(C)C(=O)c2ccc(NC(=O)c3ccccc3)cc2OC[C@@H](C)N(C(=O)C2CC2)C[C@H]1C | / | / | / | 6 | / | /
CCOc1ccccc1N1CSC2=C(C#N)C(c3c(OC)ccc4ccccc34)CC(=O)N2C1 (stereo not given) | -2 | / | -5 | -2 | 92* | 25
Cc1cc(C)cc(NC(=O)c2ccc3c(c2)CCN3S(C)(=O)=O)c1 | -1 | 22 | 3 | 12 | 34 | -4
CC(C)C(=O)Nc1ccc2nn(-c3ccc(F)cc3)nc2c1 | -3 | / | / | 2 | 8 | -3
Cc1cnc(NC(=O)CCc2ccccc2)s1 | -2 | 39 | 10 | 18 | 36 | -6

From PubChem BioAssay
